{"source": "paper PMC7862700", "about": "“An all-to-all approach to the identification of sequence-specific readers for epigenetic DNA modifications on cytosine”", "experiment_in_all_cases": "DAPPL (digital affinity profiling via proximity ligation, sequencing); 10 mM Tris-HCl pH 7.5, 50 mM NaCl, 1 mM DTT, 4% glycerol, room temperature, 30 min; GST-TFs on glutathione beads, 16-mer random dsDNA library, 0.1% formaldehyde crosslink after washing; high values mean tight binding", "key": {"FEV": {"target": "T1, FEV (Homo sapiens, UniProt Q99581 1-238)", "T1 sequence": "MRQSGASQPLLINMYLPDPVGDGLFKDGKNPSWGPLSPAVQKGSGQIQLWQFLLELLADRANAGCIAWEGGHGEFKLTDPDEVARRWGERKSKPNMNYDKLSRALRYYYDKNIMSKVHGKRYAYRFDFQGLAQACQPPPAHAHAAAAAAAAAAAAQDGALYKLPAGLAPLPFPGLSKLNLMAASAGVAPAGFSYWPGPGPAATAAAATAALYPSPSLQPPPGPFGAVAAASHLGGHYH", "details": "protein: recombinant; tags: N-terminal GST; dsDNA, one strand shown", "outline": "(§1)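 The binding signal reported is, for every hexamer, its read frequency for a factor over its read frequency for the tag-only sample. Reads came from pools of yeast-expressed, GST-fused human transcription factors on glutathione beads, barcoded with DNA and mixed with that sample, which were incubated with 200 nmole of a random double-stranded 16-mer DNA library in Tris/NaCl/DTT/glycerol buffer at room temperature for 30 min. After washing, the pools were crosslinked with 0.1% formaldehyde, proximity-ligated with BsaI/T4 ligase for 1 h at 37 °C, PCR-amplified and sequenced on an Illumina NextSeq500.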"}, "ETV5": {"target": "ETV5 (Homo sapiens, UniProt P41161 1-510)", "sequence (P41161 whole entry)": "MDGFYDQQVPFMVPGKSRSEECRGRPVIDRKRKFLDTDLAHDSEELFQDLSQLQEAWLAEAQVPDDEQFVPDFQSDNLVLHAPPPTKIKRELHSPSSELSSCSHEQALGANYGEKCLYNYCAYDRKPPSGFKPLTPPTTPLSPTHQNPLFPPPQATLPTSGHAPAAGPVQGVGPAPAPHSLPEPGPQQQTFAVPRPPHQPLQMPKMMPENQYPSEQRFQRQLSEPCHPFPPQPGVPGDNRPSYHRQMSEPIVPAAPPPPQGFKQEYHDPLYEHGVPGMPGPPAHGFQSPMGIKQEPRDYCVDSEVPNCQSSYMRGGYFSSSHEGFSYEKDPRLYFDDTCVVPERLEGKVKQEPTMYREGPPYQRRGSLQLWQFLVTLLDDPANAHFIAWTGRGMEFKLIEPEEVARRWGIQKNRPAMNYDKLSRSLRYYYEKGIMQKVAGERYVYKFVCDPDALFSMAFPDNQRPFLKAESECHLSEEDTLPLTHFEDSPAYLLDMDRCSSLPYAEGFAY", "details": "protein: recombinant; tags: N-terminal GST; dsDNA, one strand shown", "outline": "as §1"}, "HSF1": {"target": "HSF1 (Homo sapiens, UniProt Q00613 1-529)", "sequence (Q00613 whole entry)": "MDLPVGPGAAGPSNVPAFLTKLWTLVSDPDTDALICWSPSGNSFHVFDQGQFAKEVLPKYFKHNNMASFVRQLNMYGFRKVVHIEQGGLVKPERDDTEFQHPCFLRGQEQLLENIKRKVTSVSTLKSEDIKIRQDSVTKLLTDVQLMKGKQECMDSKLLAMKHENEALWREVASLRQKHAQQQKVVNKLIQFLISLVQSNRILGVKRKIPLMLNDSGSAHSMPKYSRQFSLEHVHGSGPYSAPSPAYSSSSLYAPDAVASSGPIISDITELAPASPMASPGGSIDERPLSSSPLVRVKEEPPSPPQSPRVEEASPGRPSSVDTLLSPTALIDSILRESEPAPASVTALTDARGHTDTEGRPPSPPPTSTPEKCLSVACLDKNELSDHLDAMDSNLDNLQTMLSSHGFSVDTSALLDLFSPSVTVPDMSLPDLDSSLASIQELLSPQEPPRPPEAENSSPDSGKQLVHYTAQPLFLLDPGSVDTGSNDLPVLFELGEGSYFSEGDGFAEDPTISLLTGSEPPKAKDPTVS", "details": "protein: recombinant; tags: N-terminal GST; chain copies: 3; dsDNA, one strand shown", "outline": "as §1"}, "SPIC": {"target": "T2, SPIC (Homo sapiens, UniProt Q8N5J4 1-248)", "T2 sequence": "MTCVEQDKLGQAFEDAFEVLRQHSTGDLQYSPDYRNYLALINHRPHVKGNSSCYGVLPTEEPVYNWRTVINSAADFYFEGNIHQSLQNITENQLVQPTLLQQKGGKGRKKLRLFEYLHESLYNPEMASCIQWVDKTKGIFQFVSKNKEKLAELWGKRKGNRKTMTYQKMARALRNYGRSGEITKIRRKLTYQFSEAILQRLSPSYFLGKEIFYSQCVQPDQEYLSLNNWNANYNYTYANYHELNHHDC", "details": "protein: recombinant; tags: N-terminal GST; dsDNA, one strand shown", "outline": "as §1"}, "ELF4": {"target": "ELF4 (Homo sapiens, UniProt Q99607 1-663)", "sequence (Q99607 whole entry)": "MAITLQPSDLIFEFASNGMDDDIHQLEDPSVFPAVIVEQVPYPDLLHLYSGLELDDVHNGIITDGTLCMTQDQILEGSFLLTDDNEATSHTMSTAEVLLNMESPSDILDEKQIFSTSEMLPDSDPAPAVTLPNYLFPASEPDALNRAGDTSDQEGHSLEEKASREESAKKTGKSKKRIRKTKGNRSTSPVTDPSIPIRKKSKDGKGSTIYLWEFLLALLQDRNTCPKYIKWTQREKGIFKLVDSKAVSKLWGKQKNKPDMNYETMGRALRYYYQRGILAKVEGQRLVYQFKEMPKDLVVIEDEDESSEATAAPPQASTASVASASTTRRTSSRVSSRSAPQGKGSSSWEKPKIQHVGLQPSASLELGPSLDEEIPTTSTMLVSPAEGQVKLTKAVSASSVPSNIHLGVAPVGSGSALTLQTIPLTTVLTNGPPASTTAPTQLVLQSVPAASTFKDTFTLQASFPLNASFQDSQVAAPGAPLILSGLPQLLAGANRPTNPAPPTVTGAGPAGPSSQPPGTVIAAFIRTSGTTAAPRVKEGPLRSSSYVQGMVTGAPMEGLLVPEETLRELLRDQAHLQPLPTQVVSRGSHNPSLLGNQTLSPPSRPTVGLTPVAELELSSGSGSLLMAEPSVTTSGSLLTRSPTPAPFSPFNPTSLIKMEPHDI", "details": "protein: recombinant; tags: N-terminal GST; dsDNA, one strand shown", "outline": "as §1"}, "ELK4": {"target": "T3, ELK4 (Homo sapiens, UniProt P28324-2 1-405)", "T3 sequence": "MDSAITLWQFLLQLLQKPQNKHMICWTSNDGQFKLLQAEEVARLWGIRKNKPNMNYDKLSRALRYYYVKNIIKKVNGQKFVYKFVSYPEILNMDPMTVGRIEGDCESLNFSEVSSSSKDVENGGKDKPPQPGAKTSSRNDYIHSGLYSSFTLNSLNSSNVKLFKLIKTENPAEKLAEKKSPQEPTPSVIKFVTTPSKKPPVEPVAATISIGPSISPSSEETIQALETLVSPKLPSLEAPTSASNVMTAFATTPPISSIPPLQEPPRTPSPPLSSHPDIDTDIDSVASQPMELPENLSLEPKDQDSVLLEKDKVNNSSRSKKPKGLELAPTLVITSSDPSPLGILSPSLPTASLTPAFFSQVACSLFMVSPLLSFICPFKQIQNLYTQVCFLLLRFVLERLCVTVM", "details": "protein: recombinant; tags: N-terminal GST; dsDNA, one strand shown", "outline": "as §1"}, "ETV2": {"target": "T4, ETV2 (Homo sapiens, UniProt O00321 1-342)", "T4 sequence": "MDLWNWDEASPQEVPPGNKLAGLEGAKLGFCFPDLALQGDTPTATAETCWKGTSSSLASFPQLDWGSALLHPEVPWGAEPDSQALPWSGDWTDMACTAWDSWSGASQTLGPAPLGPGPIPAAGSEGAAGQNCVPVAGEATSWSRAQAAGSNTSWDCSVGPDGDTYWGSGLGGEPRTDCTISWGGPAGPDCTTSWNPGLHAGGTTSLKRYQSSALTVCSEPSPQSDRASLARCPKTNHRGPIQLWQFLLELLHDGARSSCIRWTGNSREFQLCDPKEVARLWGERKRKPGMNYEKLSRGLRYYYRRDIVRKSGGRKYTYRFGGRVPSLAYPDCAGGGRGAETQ", "details": "protein: recombinant; tags: N-terminal GST; dsDNA, one strand shown", "outline": "as §1"}, "ELF3": {"target": "T5, ELF3 (Homo sapiens, UniProt P78545 1-371)", "T5 sequence": "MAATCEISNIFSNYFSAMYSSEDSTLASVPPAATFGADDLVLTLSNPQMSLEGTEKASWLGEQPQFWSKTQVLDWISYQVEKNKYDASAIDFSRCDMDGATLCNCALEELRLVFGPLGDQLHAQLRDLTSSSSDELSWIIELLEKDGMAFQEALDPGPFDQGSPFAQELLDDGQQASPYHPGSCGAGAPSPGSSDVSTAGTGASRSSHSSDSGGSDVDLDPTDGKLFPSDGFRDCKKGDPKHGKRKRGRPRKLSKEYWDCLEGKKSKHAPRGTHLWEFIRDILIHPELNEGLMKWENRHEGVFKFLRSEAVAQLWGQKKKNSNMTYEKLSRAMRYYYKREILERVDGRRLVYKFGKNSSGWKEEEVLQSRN", "details": "protein: recombinant; tags: N-terminal GST; dsDNA, one strand shown", "outline": "as §1"}, "CRX": {"target": "CRX (Homo sapiens, UniProt O43186 1-299)", "sequence (O43186 whole entry)": "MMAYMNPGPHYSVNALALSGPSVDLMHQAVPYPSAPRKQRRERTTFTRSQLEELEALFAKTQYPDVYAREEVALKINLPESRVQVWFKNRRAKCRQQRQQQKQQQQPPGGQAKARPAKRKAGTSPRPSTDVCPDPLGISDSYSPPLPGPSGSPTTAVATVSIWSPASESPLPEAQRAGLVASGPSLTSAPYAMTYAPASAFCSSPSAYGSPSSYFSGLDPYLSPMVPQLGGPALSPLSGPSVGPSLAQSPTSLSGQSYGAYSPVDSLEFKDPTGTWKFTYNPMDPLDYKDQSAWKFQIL", "details": "protein: recombinant; tags: N-terminal GST; dsDNA, one strand shown", "outline": "as §1"}, "ETV1": {"target": "ETV1 (Homo sapiens, UniProt P50549 1-477)", "sequence (P50549 whole entry)": "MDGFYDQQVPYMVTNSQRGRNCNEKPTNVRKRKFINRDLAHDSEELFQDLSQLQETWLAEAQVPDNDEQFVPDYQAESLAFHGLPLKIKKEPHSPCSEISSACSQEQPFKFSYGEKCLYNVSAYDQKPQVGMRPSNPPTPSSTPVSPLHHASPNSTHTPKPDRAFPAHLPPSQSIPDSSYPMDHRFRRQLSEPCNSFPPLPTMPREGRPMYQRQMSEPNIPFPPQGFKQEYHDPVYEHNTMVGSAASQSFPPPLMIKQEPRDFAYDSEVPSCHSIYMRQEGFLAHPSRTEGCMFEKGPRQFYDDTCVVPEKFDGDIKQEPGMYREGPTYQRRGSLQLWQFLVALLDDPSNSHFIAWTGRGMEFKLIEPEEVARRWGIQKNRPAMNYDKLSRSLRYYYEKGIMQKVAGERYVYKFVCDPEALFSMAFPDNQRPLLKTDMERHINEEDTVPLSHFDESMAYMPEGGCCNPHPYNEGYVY", "details": "protein: recombinant; tags: N-terminal GST; dsDNA, one strand shown", "outline": "as §1"}}}
{"sequence": "ATCCAA", "values": [{"measurement": "binding signal", "setting": "FEV", "result": "1.19 fold enrichment (6-mer frequency, TF over GST control)"}, {"measurement": "binding signal", "setting": "ETV5", "result": "1.13 fold enrichment (6-mer frequency, TF over GST control)"}, {"measurement": "binding signal", "setting": "HSF1", "result": "1.29 fold enrichment (6-mer frequency, TF over GST control)"}, {"measurement": "binding signal", "setting": "SPIC", "result": "1.12 fold enrichment (6-mer frequency, TF over GST control)"}, {"measurement": "binding signal", "setting": "ELF4", "result": "1.23 fold enrichment (6-mer frequency, TF over GST control)"}, {"measurement": "binding signal", "setting": "ELK4", "result": "1.16 fold enrichment (6-mer frequency, TF over GST control)"}, {"measurement": "binding signal", "setting": "ETV2", "result": "1.09 fold enrichment (6-mer frequency, TF over GST control)"}, {"measurement": "binding signal", "setting": "ELF3", "result": "1.28 fold enrichment (6-mer frequency, TF over GST control)"}, {"measurement": "binding signal", "setting": "CRX", "result": "1.63 fold enrichment (6-mer frequency, TF over GST control)"}, {"measurement": "binding signal", "setting": "ETV1", "result": "1.18 fold enrichment (6-mer frequency, TF over GST control)"}]}
